In all, about 320,000 compounds went through this assay and about 7,600 (2.4%) were called active. Not shown: some 3% with an inconclusive outcome. The list comes from a sample in which actives are over-represented; it also holds similar structures and randomly drawn compounds. Values without a mark were called inactive. The call rests on the fitted dose curve; in most records, active means well fitted activation curve with a large enough effect; inconclusive means small, poorly fitted or top-dose-only effect; inactive means no such curve, though single readings can be large or run the other way.
Test: qHTS Assay for NPC1 Promoter Activators; further: nearly all actives have a fitted effect of over 60% in size;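 on activation: reporter is driven by a mutant NPC1 promoter; % of control where 0% means no effect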
Details: Huh7 NPC1 promoter luciferase reporter, 24 h; series mostly up to 9.22 µM; activation: at the top concentration
Outline: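 Compounds in DMSO were transferred onto Huh7 NPC1-luciferase reporter cells pre-incubated 2 h; after 24 h at 37 °C, Amplite reagent was dispensed and luminescence recorded 10 min later.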
Potency means the concentration at half of the fitted maximal effect.

Structure (SMILES)	activation [%]	Potency
O=C(COC(=O)c1ccc2c(c1)OCCO2)NCc1ccccc1	3.85	
CC(C)Cn1c(N)c(C(=O)COC(=O)C2CCCN2C(=O)c2cccs2)c(=O)n(C)c1=O (configuration not stated)	-5.84	
Cc1ccc(NC(=O)CCNC(=O)c2ccc([N+](=O)[O-])cc2)cc1S(=O)(=O)N1CCOCC1	-0.724	
O=C(CSC(=S)N1CCCCC1)c1c(F)cccc1F		1.12 µM (active)
Cc1onc(-c2ccccc2)c1C(=O)N1CCN(S(=O)(=O)c2ccccc2C(F)(F)F)CC1	-1.13	
COC(=O)C1CCN(C(=O)c2cc(=O)[nH]c3ccccc23)CC1	-6.71	
O=C(CSc1n[nH]c(-c2cccs2)n1)N1CCCCC1	13.9	
CCCCn1c(N)c(N(CCC(C)C)C(=O)COC(=O)c2ccc(CC)cc2)c(=O)[nH]c1=O	-6.12	
CCN1/C(=C/c2ccc3ccc(C)cc3[n+]2CC)Sc2ccccc21	-14.2	
O=c1c2ccccc2c(-c2ccc(F)cc2)nn1-c1ccc(C(F)(F)F)cc1	-4.99	
O=C(NCc1cccc(Cl)c1)C1=CC=CN2CCS(=O)(=O)N=C12	0.609	
O=C(Nc1ncc([N+](=O)[O-])s1)C1COc2ccccc2O1 (configuration not stated)		3.55 µM (active)
COc1ccc(OCC(=O)Nc2nnc(-c3ccco3)s2)cc1	-6.29	
CC(C)c1ccc(Nc2nnc(SCC(=O)c3nnc(-c4ccccc4)o3)s2)cc1		3.98 µM (active)
O=C(COC(=O)c1ccccn1)NNC(=O)c1ccc([N+](=O)[O-])cc1	0.17	
CCN(C(=O)COC(=O)c1c(C)nn(-c2ccccc2)c1Cl)c1c(N)n(Cc2ccccc2)c(=O)[nH]c1=O	-0.895	
CCOC(=O)c1c(C)[nH]c(C(=O)OCC(=O)c2ccc(OC)cc2OC)c1C	-10.1	
O=C(Nc1ccccc1F)c1ccc(S(=O)(=O)N2CCCCCC2)cc1	13	
COc1ccccc1-c1cc(C(=O)N2CCCCC2)no1		3.55 µM (active)
O=S(=O)(NCc1ccccc1Br)c1ccccc1Br	0.992	
Cc1cc(C)cc(OCC(=O)Nc2ccc(N3CCOCC3)cc2N2CCOCC2)c1	-2.18	
COc1ccc(-c2noc(COc3ccc(Cl)c(C)c3)n2)cc1	-0.141	
CN(C(=O)Cn1nnc(-c2ccc(F)cc2)n1)C1CCS(=O)(=O)C1 (configuration not stated)	-1.79	

Structure (SMILES)	activation [%]	Potency
Cc1ccc(/C=C/C(=O)OCC(=O)Nc2cccnc2Cl)cc1	-3.1	
Cc1ccc2cc(/C=N/Nc3ccc(C(=O)O)cc3)c(Cl)nc2c1		1.12 µM (active)
Cc1nn(Cc2ccccc2)c(C)c1C(=O)NCCCN1CCCC1=O	-7.25	
Cc1ccc(S(=O)(=O)N(Cc2ccc(Cl)cc2)c2ccccc2C(=O)NCc2cccnc2)cc1	-3.62	
Cc1ccc(-c2nc3c(cnn3-c3ccccc3)c(=O)o2)cc1	-2.25	
CC(=O)Nc1cccc(-c2nc3ccccc3s2)c1C	9.92	
O=c1ccc2c(-c3ccccc3S(=O)(=O)O)c3ccc(O)c(O)c3oc-2c1O	-7.8	
CC(NC(=O)c1ccc(S(=O)(=O)Nc2ccccc2)cc1)c1ccc(S(N)(=O)=O)cc1 (configuration not stated)	4.89	
c1ccc(CSc2nnc(-c3ccco3)n2Cc2ccccc2)cc1		2.82 µM (active)
CCCCOC(=O)Nc1nnc(CC(=O)NCc2ccccc2)s1	-2.1	
COc1cccc(C(=O)OCC(=O)c2[nH]c(C)c(C(C)=O)c2C)c1	-4.6	
O=C(CSc1nnc(-c2ccco2)n1CC1CCCO1)c1ccccc1 (configuration not stated)	12	
CC(C)c1ccc(C(=O)NCCCc2ccccc2)cc1		2.82 µM (active)
CC[C@H](C)C(=O)N[C@H]1CCCN1C(=O)/C=C/c1ccccc1	-1.89	
CCCn1c(NC(=O)C23CC4CC(CC(O)(C4)C2)C3)nc2ccccc21	-4.67	
Cc1cc(N/C=C\C(=O)c2ccc(Cl)c(Cl)c2)no1		2.51 µM (active)
O=S(=O)(c1ccc(Br)cc1)n1ccc2ccccc21	0.578	
CC(C)CCN1CCC(C)(NC(=O)c2ccccc2)C1=O (configuration not stated)	4.78	
CCOc1ncccc1C(=O)OCC(=O)c1c[nH]c2ccccc12	11.7	
O=C(C1Cc2ccccc2CN1C(=O)c1ccco1)N1CCN(c2ccccc2)CC1 (configuration not stated)	-0.773	
O=C(Nc1cccnc1)c1noc2c1CCCCC2		2.51 µM (active)
CC(C)CC(=O)N/C(N)=N/c1nc2ccccc2s1		0.501 µM (active)
CCN(CC)S(=O)(=O)c1ccc(CNC(=O)CN2C(=O)NC3(CCc4ccccc43)C2=O)cc1 (configuration not stated)	-1.9	

Structure (SMILES)	activation [%]	Potency
Cc1sc2ncnc(N3CCC(C(=O)Nc4ccc(F)cc4Cl)CC3)c2c1C	-5.58	
CC(C)[C@@H](C(=O)O)N(Cc1cccc(CN([C@H](C(=O)O)C(C)C)S(C)(=O)=O)c1)S(C)(=O)=O	0.257	
Cc1ccn(CCC(=O)N2c3ccccc3CC2C)n1 (configuration not stated)	-2.45	
CC(=O)Nc1ccc(C(=O)Nc2nc(-c3cc(C)n(Cc4ccccc4)c3C)cs2)cc1	-1.99	
CC(=O)Nc1cccc(C(=O)OCC(=O)c2ccc3c(c2)OCO3)c1		0.316 µM (active)
CC(C)c1nc2cc(C(=O)NC(C)c3cnn(C)c3)ccc2o1 (configuration not stated)	-0.273	
CCN(CC)c1ccc(C(=O)N/N=C/c2ccc(N3CCOCC3)cc2)cc1	-0.358	
O=C(NCCc1ccccc1)c1ccc2c(c1)N(Cc1ccccc1)CCS2	-14.8	
Cc1ccc(OCC(=O)Nc2nnc(-c3ccco3)s2)cc1	-2.26	
O=C(Nc1ccc(F)cc1)c1cc2c(s1)CCCC2		2.24 µM (active)
CCOc1ccc(C(O)Cc2nc3ccccc3n2C)cc1 (configuration not stated)	27.8	
CSCC[C@H](NC(=O)OC(C)(C)C)C(=O)N/N=C/c1cc2ccc(C)cc2nc1Cl	-1.66	
COc1ccc(C2Nc3ccccc3C(=O)N2c2ccc(F)cc2)cc1Cn1nnc2ccccc21 (configuration not stated)	14.1	
Cc1cc(C)cc(NC(=O)C(OC(=O)c2ccc(O)cc2)c2ccccc2)c1 (configuration not stated)	0.458	
O=C(CSc1nc2ccccc2c(=O)n1-c1ccc(F)cc1)NC1CC1	-9.18	
O=C(COC(=O)Cn1[nH]c(=O)c2ccccc2c1=O)Nc1ncc(Cl)cc1Cl	-0.303	
COc1cccc(-n2c(SCC(=O)NC3CCS(=O)(=O)C3)nc3ccccc3c2=O)c1 (configuration not stated)	-2.85	
OCCCN1c2ccccc2Nc2nnc(-c3ccccc3)cc21		2.24 µM (active)
COc1ccc(NC(=O)CC2COc3ccccc3O2)c(OC)c1 (configuration not stated)	-2.7	
Cc1ccc2cc(/C=N/NC(=O)[C@@H]3CCCN3)c(Cl)nc2c1	0.836	
Brc1ccc(-c2csc(N/N=C/c3ccc4c(c3)OCO4)n2)cc1	6.54	
